# Tested on: VDR:RXRa (NR concentration 270 nM, RXRa partner concentration 90 nM)
# Assay: PBM binding z-score (relative to random genomic background probes); higher = stronger binding; sequences stand for … in GC…GCGATTGACAGCGTAGAATGAAGG
# Procedure: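 Protein-binding microarray (Agilent 4x180K custom design, double-stranded 60-nt probes: 5' GC cap, 34-nt variable region, 24-nt constant primer region; full probe sequence given). Purified or IVT nuclear receptor:RXRα heterodimers (3:1 NR:RXRα, mostly 270:90 nM) or homodimers were incubated for 1 h in PBS with 2% milk and no ligand, then detected with Alexa488 antibodies. Fluorescence from o1-orientation probes (~5 replicates averaged) was converted to z-scores against 500 random hg19 background probes. Variable regions are seed direct-repeat (DR0–DR5) sites, all their single-nucleotide variants and half-site ablations.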
row,Sequence,PBM binding z-score
1,ATATGTAGGGTAGGGTCATTCAGAAAGTAGGGAA,4.48
2,CCAGACAGGTGAAAGGTAACTCACTCTGGTACGC,0.767
3,CCTACTGGGCCATTCAGAGGTCATTGTTCATATG,3.9
4,TCGAGTAGGTTACGGGGGCTTTCAGGGATGAAGA,2.02
5,GGTACGAGGGCAAAGTTGATAGCATCTGTCGACG,1.14
6,CTCCAAAGGTCGGTTGAGGTGAGTATACGGATAA,2.42
7,CGAACTAGGCCACCAGGACAGTGAAGAGGTTGGA,-0.817
8,CCGACTGGGGCAAAGGTTACGATACTCAGTACGA,1.61
9,CCGTGTAGGTTACGAGGGGGCATTCAGTGCGAAT,5.7
10,ATATGTAGGTTCCATCCGGGTCATTCAGGCTATG,3.22
11,CAAACTAGGTCAAAGGACAGTGAAAGGCGACGTA,1.53
12,CCTTACGGGTCACTTACAGGTTATAGCATTTGGA,3.6
13,AGTCAAAGTTCATCTGGGTAACGTAAGATATGCT,4.96
14,CTACGTAGGTTAAGGGGGTCATTCAGTTTGAAAG,7.58
15,CGTCCAAGGTCAAGCTCAGTGAAAGAGACTCGAA,4.06
16,CCTACTGGGCCATTAAGAGGTCATTGATCATATG,3.95
17,ATAAGTAGGTTAGGGTCATTCAGAAAGTAGGGAA,4.88
18,TCATATAGGTCAAAGGTGAAAGTCGGTGTGGTAA,4.65
19,CCTAGCAGACCAATCTGGGTCACTCAAGGCTTGA,0.199
20,CGGACTGGGGCAAAGGTTACCATACTCAGTACGA,1.9

row,Sequence,PBM binding z-score
1,CGAACTAAGTCACCAGGACAGTGAAGAGGTTGGA,-0.118
2,CCTACTGGGCCATTGAGAGGTCATTGATCATATG,3.81
3,TGGCCTAGGTCATGGGCCAGTATACCACGCGAAC,1.62
4,CCGAGTAGGTTACGAGGTGGCATTCAGTGCGAAT,0.516
5,TCTTGTAGGTCAAAGGTTAAGAAAGCCGAAGCCT,4.54
6,CGGAGTAGGTTACGAGGGGGCATTCAGTGCGAAT,5.44
7,CATACAGGGACAGCTAGGCCAGAGTAGGGACGGC,-0.582
8,ATATGTAGGTTAGGGTCATTCAAAAAGTAGGGAA,4.58
9,CTATGTAGTTTAAGGGGGTCATTCAGTTTGAAAG,6.94
10,ATCGAAAGGTCGAAGGTCAGTATACCCACCCGAA,4.35
11,AGTCAAAGTTCACTAGGTTACGTAAGATTCAGCT,4.71
12,CGCACTAGGTCACCAGGACAGTGAAGAGGTTGGA,1.87
13,CGTCTAAGGTCAAGGTCAGTGAAAGAGACTCGAA,5
14,CGAACTAGGTCAAAGGTCAGTGAAAGGCGACGTA,5.88
15,CCGAGTAGATTACGAGGGGGCATTCAGTGCGAAT,3.48
16,TTACCGAGGTGAAAGGTCGTTGATGCACGCCTTG,3.72
17,CTAACTAGGTCAAAGGACAGTGAAAGGCGACGTA,1.3
18,CCGAGTAGGTTACGAGGGGGCATTCAGTGCGAAT,5.35
19,CGTCTAAGGTCAGCAGGTCAGTGAAAGCGACGTG,4.3
20,ATATGTAGGTTAGTGTCATTCAGAAAGTAGGGAA,1.04
